Assay outcomes as filed in PubChem BioAssay.
Sampled rows, rich in hits. Any-hit rate of the full collection: about 1.3%.
RecA intein inh – inhibitors of M. tuberculosis RecA intein splicing. inhibition, % (test concentration not listed). cell-free RecA intein splicing, fluorescence. hit rate 0.75% among 290,000. P9WHJ3. AID 2221; in the data active means inhibition above about 30%;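 further: 0% = vehicle wells and 100% = reference inhibitor control wells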
FadD28 FP inh – M. tuberculosis FadD28 bisubstrate binding inhibition. FadD28 bisubstrate probe binding, fluorescence polarization. inhibition, % at 12.5 µM. hit rate 0.22% among 360,000. AID 588549; in the data active means inhibition above about 8.5%, passing the limit was not always enough
UGM FP inh – Mtb UDP-galactopyranose mutase inhibition. P9WIQ1. purified UGM, fluorescence polarization probe displacement. inhibition, % at 10 µM. hit rate 0.06% among 320,000. AID 504406; in the data active means inhibition above about 10%, passing the limit was not always enough
Target sequence (P9WIQ1 whole entry, looked up): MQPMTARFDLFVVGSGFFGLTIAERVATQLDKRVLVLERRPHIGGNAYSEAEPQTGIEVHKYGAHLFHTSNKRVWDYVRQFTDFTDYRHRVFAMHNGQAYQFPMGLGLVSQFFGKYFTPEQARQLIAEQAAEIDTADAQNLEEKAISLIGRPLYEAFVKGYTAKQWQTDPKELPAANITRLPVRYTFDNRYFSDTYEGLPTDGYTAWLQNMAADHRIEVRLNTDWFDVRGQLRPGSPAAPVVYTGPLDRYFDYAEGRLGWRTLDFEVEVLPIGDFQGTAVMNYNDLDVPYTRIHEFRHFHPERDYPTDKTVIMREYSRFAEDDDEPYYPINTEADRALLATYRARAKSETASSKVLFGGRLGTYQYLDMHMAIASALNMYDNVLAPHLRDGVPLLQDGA
BJeLR viability – BJeLR cell viability loss. BJeLR (HRASV12) viability, CellTiter-Glo ATP luminescence, 48 h. inhibition, % (concentration not given with the values). hit rate 0.17% among 300,000. AID 1554; in the data active means inhibition above about 50%
Rv3671c protease – inhibits the M. tuberculosis serine protease Rv3671c. P9WHR9. AID 2606. inhibition, % at 5.96 µM. hit rate 0.048% among 320,000; in the data active means inhibition above about 38%;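 further: extracellular domain of Rv3671c used as enzyme; 0% = enzyme with DMSO and 100% = no enzyme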
PrP 5UTR inh – inhibition of PrP 5' UTR reporter expression; cell-based PrP 5' UTR mRNA reporter, plate reader; inhibition, % (no concentration beside the values); hit rate 0.35% among 340,000; AID 488862; in the data active means inhibition above about 52%; further: 0 = median of the neutral control wells
GFP chromo cs – counter-screen GFP chromophore formation inhibition; cell-free GFP chromophore formation, fluorescence; EC50, µM; hit rate 83% among 2,100; shares compounds with RecA intein inh; AID 434968; call rule not given here
* = called active by the depositor.

Results for Cc1ccc(S(=O)(=O)c2c(N)n(CCC(C)C)c3nc4ccccc4nc23)cc1 ?
RecA intein inh: 85*; FadD28 FP inh: 1; UGM FP inh: 0; BJeLR viability: -1; Rv3671c protease: -49; PrP 5UTR inh: -7; GFP chromo cs: 11*

How did CCCCc1ccc(NC(=O)CSCc2cc(=O)[nH][nH]2)cc1 do in these assays?
RecA intein inh: 64*; FadD28 FP inh: -2; UGM FP inh: 2; BJeLR viability: -8; Rv3671c protease: -8; GFP chromo cs: 17*

How did O=C(Cc1ccccc1[N+](=O)[O-])NCC1(c2cccc3c2OCO3)OCCO1 do in these assays?
FadD28 FP inh: -5; PrP 5UTR inh: -52

How did COc1cccc(C(C[N+](=O)[O-])c2c(C)[nH]n(-c3ccccc3)c2=O)c1 (configuration not stated) do in these assays?
RecA intein inh: 96*; FadD28 FP inh: 1; UGM FP inh: 2; BJeLR viability: -6; Rv3671c protease: -163; PrP 5UTR inh: -17; GFP chromo cs: 27*

How did O=C(OCn1ncc(Cl)c(Cl)c1=O)c1ccccc1Cl do in these assays?
RecA intein inh: 89*; FadD28 FP inh: -3; UGM FP inh: -5; BJeLR viability: -44; Rv3671c protease: -3; PrP 5UTR inh: -9; GFP chromo cs: 5.2*

Results for CCCCCCn1ccc(=N)cc1 ?
RecA intein inh: 3; FadD28 FP inh: 1; UGM FP inh: -4; BJeLR viability: 12; Rv3671c protease: 0; PrP 5UTR inh: 0

Results for CN1CCN(C(c2ccc(Cl)cc2)c2cc(Cl)c3cccnc3c2O)CC1 (configuration not stated) ?
RecA intein inh: 79*; FadD28 FP inh: -7; UGM FP inh: -3; BJeLR viability: -2; Rv3671c protease: 3; PrP 5UTR inh: -22; GFP chromo cs: 31*

What do the screens show for `COc1ccc(NC(=O)CSc2ccc(-c3sc(C)nc3C)nn2)cc1`?
RecA intein inh: -3; FadD28 FP inh: -3; UGM FP inh: 2; BJeLR viability: -14; Rv3671c protease: -5; PrP 5UTR inh: -21

Results for CCCCNC(=O)CSc1nc2ccccc2c(=O)n1Cc1ccc2c(c1)OCO2 ?
RecA intein inh: 2; FadD28 FP inh: 1; UGM FP inh: 2; BJeLR viability: -2; Rv3671c protease: -4; PrP 5UTR inh: -18

How did CCOC(=O)c1cc(NC(=O)CC(C)(C)CC(=O)O)ccc1N1CCCCC1 do in these assays?
RecA intein inh: -20; FadD28 FP inh: -3; UGM FP inh: 1; BJeLR viability: 0; Rv3671c protease: 3; PrP 5UTR inh: -15

What do the screens show for `CC(O)C(NS(=O)(=O)c1ccc(Cl)cc1)C(=O)OCCOc1ccc(F)cc1` (configuration not stated)?
FadD28 FP inh: -2

What do the screens show for `CCCCCCn1c(N)c(C(=O)NCCN2CCOCC2)c2nc3ccccc3nc21`?
RecA intein inh: -385; FadD28 FP inh: -5; UGM FP inh: 1; BJeLR viability: 1; Rv3671c protease: 3; PrP 5UTR inh: -56

How did CC(C)N(c1ccccc1)c1ccc(NC(=O)CCl)cc1 do in these assays?
RecA intein inh: 51*; FadD28 FP inh: 0; UGM FP inh: -1; BJeLR viability: 12; Rv3671c protease: 4; PrP 5UTR inh: -11; GFP chromo cs: 8.7*

What do the screens show for `CCCc1[nH][nH]c(=O)c1C(c1ccc(Cl)cc1)C(C#N)C#N` (configuration not stated)?
RecA intein inh: 70*; FadD28 FP inh: -10; UGM FP inh: -1; BJeLR viability: 10; Rv3671c protease: -9; PrP 5UTR inh: -14; GFP chromo cs: 18*

Results for O=C(NC1(O)C(=O)c2ccccc2C1=O)c1c(Cl)cccc1Cl ?
RecA intein inh: 34*; FadD28 FP inh: 2; UGM FP inh: 3; BJeLR viability: -5; Rv3671c protease: -129; PrP 5UTR inh: -22; GFP chromo cs: 36*

What do the screens show for `CN(C(=O)c1ccccc1)C1(C)CCS(=O)(=O)C1` (configuration not stated)?
RecA intein inh: 0; FadD28 FP inh: 1; UGM FP inh: 1; BJeLR viability: -11; Rv3671c protease: -11; PrP 5UTR inh: -43

Results for COCCn1c(C)cc(C2=NNC(=Nc3ccc(Cl)cc3Cl)SC2)c1C ?
RecA intein inh: 5; FadD28 FP inh: -4; UGM FP inh: 3; BJeLR viability: -10; Rv3671c protease: -2; PrP 5UTR inh: -20

Results for O=C(CN1C(=O)c2ccccc2C1=O)c1ccccc1 ?
RecA intein inh: 1; FadD28 FP inh: -1; UGM FP inh: -4; BJeLR viability: -5; Rv3671c protease: -5; PrP 5UTR inh: -7

What do the screens show for `O=C(c1ccoc1)N1CCN(c2cc(-c3cccc(F)c3)nc3cc(-c4cccc(Cl)c4)nn23)CC1`?
FadD28 FP inh: -1
